Experimental data from PubChem BioAssay.
Calls of active or inactive are those of the source. The rule behind the calls is not given here.

Test system: Botulinum neurotoxin type F light chain protease (Clostridium botulinum)
Test: Clostridium botulinum type F light chain protease inhibitors, microsphere substrate cleavage, validation (AID 588459)
Settings: multiplex microsphere protease substrate cleavage assay, flow cytometry; at 10 µM; active compounds read high

| Compound | inhibition |
| --- | --- |
| O=C(O)[C@@H](O)c1ccccc1 | -0.3% (inactive) |
| COc1cc(C2CC(=O)NC3=C2C(=O)CC(C)(C)C3)ccc1O (stereo not drawn) | -1.7% (inactive) |
| O=C(NC1CC1)C1CCN(C2CCN(C(=O)Cc3ccc(F)cc3)CC2)CC1 | -2.4% (inactive) |
| O=C(O)c1ccc(N2C(=O)/C(=C\c3ccccc3)N=C2c2ccccc2)cc1 | 1% (inactive) |
| CC(=O)N(CCC1(C(C)C)CCOC(C)(C)C1)Cc1ccco1 (stereo not drawn) | -2% (inactive) |
| CS(=O)(=O)Nc1cccc(C(=O)CC2(O)C(=O)Nc3ccc(Br)cc32)c1 (stereo not drawn) | 3.1% (inactive) |
| COc1ccc(C2N3CC4(C)CN2CC(C)(C3)C4)cc1OC (stereo not drawn) | -0.3% (inactive) |
| Cc1ccnc(NS(=O)(=O)c2ccc(N)cc2)n1 | 5.2% (inactive) |
| Cc1oc2c(O)c(O)ccc2c(=O)c1-c1ccccc1 | 1.6% (inactive) |

Target: Botulinum neurotoxin type A (Clostridium botulinum) (UniProt P0DPI0)
Sequence (P0DPI0 whole entry, looked up): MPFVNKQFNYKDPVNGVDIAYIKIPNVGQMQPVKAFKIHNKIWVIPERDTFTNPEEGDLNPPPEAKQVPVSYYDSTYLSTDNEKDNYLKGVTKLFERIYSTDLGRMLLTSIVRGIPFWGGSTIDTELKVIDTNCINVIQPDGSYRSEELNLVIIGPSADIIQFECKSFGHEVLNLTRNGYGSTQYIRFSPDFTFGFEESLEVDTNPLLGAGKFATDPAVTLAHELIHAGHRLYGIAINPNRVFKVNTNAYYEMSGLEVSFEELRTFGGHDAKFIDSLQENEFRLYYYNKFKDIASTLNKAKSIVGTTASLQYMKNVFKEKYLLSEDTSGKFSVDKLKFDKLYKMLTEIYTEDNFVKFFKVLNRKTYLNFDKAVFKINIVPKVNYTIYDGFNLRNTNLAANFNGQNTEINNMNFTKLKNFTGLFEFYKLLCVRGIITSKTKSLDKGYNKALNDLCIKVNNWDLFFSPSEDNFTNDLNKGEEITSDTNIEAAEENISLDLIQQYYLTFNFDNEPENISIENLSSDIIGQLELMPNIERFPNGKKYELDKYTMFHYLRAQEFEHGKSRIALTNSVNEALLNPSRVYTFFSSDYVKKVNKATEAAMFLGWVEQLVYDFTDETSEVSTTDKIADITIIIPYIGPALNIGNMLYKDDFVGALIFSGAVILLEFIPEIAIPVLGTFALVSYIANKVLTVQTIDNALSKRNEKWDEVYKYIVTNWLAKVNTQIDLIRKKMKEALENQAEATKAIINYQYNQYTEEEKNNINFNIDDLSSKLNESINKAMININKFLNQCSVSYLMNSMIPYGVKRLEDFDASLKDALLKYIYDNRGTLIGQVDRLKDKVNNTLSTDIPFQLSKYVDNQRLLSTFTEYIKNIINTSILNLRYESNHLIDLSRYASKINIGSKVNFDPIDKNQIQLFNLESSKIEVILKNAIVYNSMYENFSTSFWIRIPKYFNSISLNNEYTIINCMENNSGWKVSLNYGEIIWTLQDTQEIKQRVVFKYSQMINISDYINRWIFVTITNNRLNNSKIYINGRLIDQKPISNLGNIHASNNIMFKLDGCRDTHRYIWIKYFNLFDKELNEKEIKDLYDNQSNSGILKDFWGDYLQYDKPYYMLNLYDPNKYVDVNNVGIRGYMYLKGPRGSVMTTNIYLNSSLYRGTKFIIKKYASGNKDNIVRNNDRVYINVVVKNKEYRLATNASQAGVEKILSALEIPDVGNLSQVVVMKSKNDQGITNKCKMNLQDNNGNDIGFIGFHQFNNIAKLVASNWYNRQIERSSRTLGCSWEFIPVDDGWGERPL
Test: BoNT/A light chain protease inhibitors, biochemical, multiplex microsphere flow cytometry, validation set (AID 588460)
Settings: at 10 µM, active compounds read high

| Compound | inhibition |
| --- | --- |
| CN1CCN(C2=Nc3ccccc3Oc3ccc(Cl)cc32)CC1 | -1.8% (inactive) |
| C/C=C/c1ccc(OCCCCN2CC(C)CC(C)C2)c(OC)c1 (stereo not drawn) | -0.5% (inactive) |
| Fc1ccc(NC(=S)Nc2ccccc2Cl)cc1 | -0.7% (inactive) |
| C[C@]12CCC(=O)C=C1[C@H](O)C[C@@H]1[C@@H]2[C@@H](O)C[C@@]2(C)[C@H]1CC[C@]2(O)C(=O)CO | -0.3% (inactive) |
| Cc1ccc2c(c1)c1c(n2C)C(=O)CCC1 | -1% (inactive) |
| N#Cc1cc2c([nH]c1=O)CCCC2 | -0.6% (inactive) |
| O=C(NCc1ccccc1Cl)NC(=O)c1ccccc1 | 0.8% (inactive) |
| COC(=O)C1=C(C)NC(C)=C([N+](=O)[O-])C1c1ccccc1C(F)(F)F (stereo not drawn) | -1% (inactive) |
| OCCN1CCN(CCCN2c3ccccc3Sc3ccc(C(F)(F)F)cc32)CC1 | -0.1% (inactive) |
| CCSC(SCC)[C@H](O)[C@@H](O)[C@H](O)[C@H](O)CO | -0.7% (inactive) |
| Cn1cc(C2N3CC4(C)CN2CC(C)(C3)C4=O)c2ccccc21 (stereo not drawn) | 1.7% (inactive) |
| CC(=O)OCC(=O)[C@@]1(OC(C)=O)[C@@H](C)C[C@H]2[C@@H]3C[C@H](F)C4=CC(=O)C=C[C@]4(C)[C@@]3(F)[C@@H](O)C[C@@]21C | 0.4% (inactive) |
| O=C1NC2(Nc3ccccc31)C(=O)Nc1ccc(Br)cc12 (stereo not drawn) | -1% (inactive) |
| O[C@@H](CNC[C@H](O)c1ccccc1)c1ccccc1 | 1.5% (inactive) |
| Cc1cccc(C)c1NS(=O)(=O)c1ccc(NC(=O)c2ccc(Cl)c([N+](=O)[O-])c2)cc1 | -0.2% (inactive) |
| O=C(Nc1ccc(F)c([N+](=O)[O-])c1)c1ccc2c(c1)OCCO2 | -2.7% (inactive) |
| COC(=O)c1cc(OC)c(OC)cc1NC(=O)CN1C(=O)c2ccccc2C1=O | -1% (inactive) |
| COc1cc2ccc(=O)oc2c(O)c1OCC=C(C)C | 1.4% (inactive) |
| CC(C)N(C(=O)Cc1ccccc1[N+](=O)[O-])C(C)C | -2% (inactive) |
| CCOC(=O)C(=O)N1CCN(c2ccccc2OC)CC1 | -1.1% (inactive) |

| Compound | inhibition |
| --- | --- |
| CCCCC[C@H](O)/C=C/[C@@H]1[C@@H](C/C=C\CCCC(=O)OC)[C@@H](O)C[C@H]1O | -1% (inactive) |
| Cc1ccc(/C(=C\CN2CCCC2)c2ccccn2)cc1 | 0.3% (inactive) |
| O=C(O)/C=C/c1cccc(OCc2ccccc2)c1 | -0.9% (inactive) |
| CCCC(=O)O[C@]1(C(=O)CO)CC[C@H]2[C@@H]3CCC4=CC(=O)CC[C@]4(C)[C@H]3[C@@H](O)C[C@@]21C | 0.1% (inactive) |
| CC(C)(C)OC(=O)N1CC(O)CC1C(=O)OCC(=O)c1ccc(Cl)cc1 (stereo not drawn) | -2.3% (inactive) |
| COc1ccc(C2=C(CN(C)C)C(c3ccccc3)c3ccccc3O2)cc1 (stereo not drawn) | -3.7% (inactive) |
| Cc1coc2cc3oc(=O)c(CCC(=O)O)c(C)c3cc12 | -2% (inactive) |
| COc1ccc(C(=O)CCN2CCc3cc(OC)c(OC)cc3C2)cc1 | -0.3% (inactive) |
| CC1=C(C)C(=O)C(CCCCC#CCCCC#CCO)=C(C)C1=O | 0.4% (inactive) |
| CC(C)=CCCC(C)CN1CCC(N2CCC(C(=O)N3CCCC3)CC2)CC1 (stereo not drawn) | -0.4% (inactive) |
| O=C(O)[C@@H](O)c1ccccc1 | 0% (inactive) |
| COc1cc(C2CC(=O)NC3=C2C(=O)CC(C)(C)C3)ccc1O (stereo not drawn) | 0.3% (inactive) |
| O=C(NC1CC1)C1CCN(C2CCN(C(=O)Cc3ccc(F)cc3)CC2)CC1 | -0.6% (inactive) |
| O=C(O)c1ccc(N2C(=O)/C(=C\c3ccccc3)N=C2c2ccccc2)cc1 | -1.6% (inactive) |
| CC(=O)N(CCC1(C(C)C)CCOC(C)(C)C1)Cc1ccco1 (stereo not drawn) | -1.4% (inactive) |
| CS(=O)(=O)Nc1cccc(C(=O)CC2(O)C(=O)Nc3ccc(Br)cc32)c1 (stereo not drawn) | 1.3% (inactive) |
| COc1ccc(C2N3CC4(C)CN2CC(C)(C3)C4)cc1OC (stereo not drawn) | -1.6% (inactive) |
| Cc1ccnc(NS(=O)(=O)c2ccc(N)cc2)n1 | -0.3% (inactive) |
| Cc1oc2c(O)c(O)ccc2c(=O)c1-c1ccccc1 | 0.4% (inactive) |
